The supplement of paper PMC10849652
About 7,900 targets were measured; listed, in parts, are those with a hit and a random draw of the rest. About 0.6% of all pairs of compound and target were hits.

compound: C1=CC=C(C=C1)C2=NC(=C(N2)C3=CC=NC=C3)C4=CC(=C(C=C4)Cl)O; test: log2 fold change, soluble protein after heating vs DMSO (PISA); higher = thermal stabilisation; K562 cells, 10 uM, 30 min; active = over 0.2 and 3.5 SD of the protein, either way, in both replicates (recomputed)
How it was run: (§1)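 For each measurement, 10 μM compound was applied for 30 min to K562 cells at 2×10^6 cells/mL. Aliquots were heated for 3 min across 48°C-58°C, pooled, and extracted in PBS with 0.5% NP-40 at 4°C; the supernatant after 21,000xg for 90 min was soluble protein. This was quantified by TMTpro 16plex LC-MS/MS with channel sums equalised, and thermal stability was reported relative to control samples from duplicates, on a log2 fold-change scale.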

Chain of UniProt Q9Y5L4 (Q9Y5L4 whole entry, looked up): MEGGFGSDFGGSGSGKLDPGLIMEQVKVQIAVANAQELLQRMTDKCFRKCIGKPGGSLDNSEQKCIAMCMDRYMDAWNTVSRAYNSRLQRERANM
Chain of UniProt Q9BW92 (Q9BW92 whole entry, looked up): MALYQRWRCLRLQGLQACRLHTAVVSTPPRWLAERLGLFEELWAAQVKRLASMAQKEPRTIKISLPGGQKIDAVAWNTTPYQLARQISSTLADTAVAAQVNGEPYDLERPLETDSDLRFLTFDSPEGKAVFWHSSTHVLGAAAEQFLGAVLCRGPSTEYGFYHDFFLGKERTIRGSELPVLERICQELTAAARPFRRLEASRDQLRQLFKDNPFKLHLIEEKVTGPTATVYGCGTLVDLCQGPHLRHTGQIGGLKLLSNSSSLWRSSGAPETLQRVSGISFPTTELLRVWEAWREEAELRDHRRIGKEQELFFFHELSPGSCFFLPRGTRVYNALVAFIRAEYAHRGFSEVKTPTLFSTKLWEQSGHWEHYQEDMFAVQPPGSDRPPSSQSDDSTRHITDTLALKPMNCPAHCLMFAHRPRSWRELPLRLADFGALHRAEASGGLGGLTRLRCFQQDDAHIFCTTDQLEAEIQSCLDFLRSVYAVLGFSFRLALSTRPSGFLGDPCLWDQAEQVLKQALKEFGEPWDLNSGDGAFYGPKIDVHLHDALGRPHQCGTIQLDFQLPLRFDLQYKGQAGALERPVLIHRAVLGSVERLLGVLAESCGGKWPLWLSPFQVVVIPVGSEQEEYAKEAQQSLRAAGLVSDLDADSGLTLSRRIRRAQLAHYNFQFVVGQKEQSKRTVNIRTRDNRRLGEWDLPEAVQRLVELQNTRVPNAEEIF
Chain of UniProt Q7L7X3 (Q7L7X3 whole entry, looked up): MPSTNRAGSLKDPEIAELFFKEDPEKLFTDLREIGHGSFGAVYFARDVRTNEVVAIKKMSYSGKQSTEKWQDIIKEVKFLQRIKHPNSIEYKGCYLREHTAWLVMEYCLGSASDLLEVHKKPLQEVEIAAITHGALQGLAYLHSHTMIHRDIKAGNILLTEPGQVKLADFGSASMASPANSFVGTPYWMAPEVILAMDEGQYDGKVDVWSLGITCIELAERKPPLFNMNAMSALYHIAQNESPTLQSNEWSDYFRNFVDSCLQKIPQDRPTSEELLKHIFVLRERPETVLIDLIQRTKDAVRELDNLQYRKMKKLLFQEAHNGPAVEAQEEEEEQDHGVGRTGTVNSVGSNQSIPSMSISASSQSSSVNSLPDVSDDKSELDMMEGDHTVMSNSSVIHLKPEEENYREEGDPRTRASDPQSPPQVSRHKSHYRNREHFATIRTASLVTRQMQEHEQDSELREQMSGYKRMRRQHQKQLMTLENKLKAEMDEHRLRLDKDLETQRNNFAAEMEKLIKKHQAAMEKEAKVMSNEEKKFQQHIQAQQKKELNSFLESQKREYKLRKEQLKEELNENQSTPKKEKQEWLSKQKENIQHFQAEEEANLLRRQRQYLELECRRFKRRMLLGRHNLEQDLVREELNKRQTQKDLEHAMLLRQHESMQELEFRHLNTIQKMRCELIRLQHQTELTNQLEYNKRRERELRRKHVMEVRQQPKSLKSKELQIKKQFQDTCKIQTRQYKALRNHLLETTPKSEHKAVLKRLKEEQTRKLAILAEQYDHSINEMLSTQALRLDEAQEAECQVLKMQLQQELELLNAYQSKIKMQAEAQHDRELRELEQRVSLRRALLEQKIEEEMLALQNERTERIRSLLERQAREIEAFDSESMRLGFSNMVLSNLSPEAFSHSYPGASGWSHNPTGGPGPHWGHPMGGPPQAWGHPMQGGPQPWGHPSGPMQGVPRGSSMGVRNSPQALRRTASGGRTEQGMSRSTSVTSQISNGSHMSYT
Chain of UniProt Q969G3 (Q969G3 whole entry, looked up): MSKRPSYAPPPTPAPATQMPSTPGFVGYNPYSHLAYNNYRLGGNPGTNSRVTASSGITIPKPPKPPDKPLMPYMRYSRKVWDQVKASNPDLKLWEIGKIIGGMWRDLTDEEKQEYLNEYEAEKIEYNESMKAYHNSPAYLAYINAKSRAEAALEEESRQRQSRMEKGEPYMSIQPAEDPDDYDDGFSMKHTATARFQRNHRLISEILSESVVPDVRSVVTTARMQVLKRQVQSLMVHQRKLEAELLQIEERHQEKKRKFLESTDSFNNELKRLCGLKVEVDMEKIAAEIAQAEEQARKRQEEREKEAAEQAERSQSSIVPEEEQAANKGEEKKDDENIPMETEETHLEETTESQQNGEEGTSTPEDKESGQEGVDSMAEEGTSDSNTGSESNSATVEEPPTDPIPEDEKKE
Chain of UniProt Q15833 (Q15833 whole entry, looked up): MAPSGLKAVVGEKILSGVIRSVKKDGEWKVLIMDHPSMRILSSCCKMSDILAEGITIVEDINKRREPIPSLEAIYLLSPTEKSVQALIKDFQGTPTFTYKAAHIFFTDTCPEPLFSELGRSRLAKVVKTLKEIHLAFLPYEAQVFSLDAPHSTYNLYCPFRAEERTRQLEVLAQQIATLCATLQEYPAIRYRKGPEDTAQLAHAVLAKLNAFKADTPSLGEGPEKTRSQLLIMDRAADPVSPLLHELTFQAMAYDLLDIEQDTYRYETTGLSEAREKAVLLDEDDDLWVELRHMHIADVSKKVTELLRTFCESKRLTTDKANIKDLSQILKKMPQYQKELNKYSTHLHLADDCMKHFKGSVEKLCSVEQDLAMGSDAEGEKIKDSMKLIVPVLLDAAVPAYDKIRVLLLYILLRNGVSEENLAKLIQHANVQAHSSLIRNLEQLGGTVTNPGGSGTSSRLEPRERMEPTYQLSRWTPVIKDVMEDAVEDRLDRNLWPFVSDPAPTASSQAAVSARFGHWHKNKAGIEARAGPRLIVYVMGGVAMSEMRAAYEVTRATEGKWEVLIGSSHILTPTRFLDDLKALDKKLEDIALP
Chain of UniProt O60493 (O60493 whole entry, looked up): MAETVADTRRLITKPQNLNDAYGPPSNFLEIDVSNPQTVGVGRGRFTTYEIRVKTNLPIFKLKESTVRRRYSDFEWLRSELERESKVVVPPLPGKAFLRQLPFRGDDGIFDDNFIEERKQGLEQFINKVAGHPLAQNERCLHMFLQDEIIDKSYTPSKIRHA
Chain of UniProt Q9NXE4 (Q9NXE4 whole entry, looked up): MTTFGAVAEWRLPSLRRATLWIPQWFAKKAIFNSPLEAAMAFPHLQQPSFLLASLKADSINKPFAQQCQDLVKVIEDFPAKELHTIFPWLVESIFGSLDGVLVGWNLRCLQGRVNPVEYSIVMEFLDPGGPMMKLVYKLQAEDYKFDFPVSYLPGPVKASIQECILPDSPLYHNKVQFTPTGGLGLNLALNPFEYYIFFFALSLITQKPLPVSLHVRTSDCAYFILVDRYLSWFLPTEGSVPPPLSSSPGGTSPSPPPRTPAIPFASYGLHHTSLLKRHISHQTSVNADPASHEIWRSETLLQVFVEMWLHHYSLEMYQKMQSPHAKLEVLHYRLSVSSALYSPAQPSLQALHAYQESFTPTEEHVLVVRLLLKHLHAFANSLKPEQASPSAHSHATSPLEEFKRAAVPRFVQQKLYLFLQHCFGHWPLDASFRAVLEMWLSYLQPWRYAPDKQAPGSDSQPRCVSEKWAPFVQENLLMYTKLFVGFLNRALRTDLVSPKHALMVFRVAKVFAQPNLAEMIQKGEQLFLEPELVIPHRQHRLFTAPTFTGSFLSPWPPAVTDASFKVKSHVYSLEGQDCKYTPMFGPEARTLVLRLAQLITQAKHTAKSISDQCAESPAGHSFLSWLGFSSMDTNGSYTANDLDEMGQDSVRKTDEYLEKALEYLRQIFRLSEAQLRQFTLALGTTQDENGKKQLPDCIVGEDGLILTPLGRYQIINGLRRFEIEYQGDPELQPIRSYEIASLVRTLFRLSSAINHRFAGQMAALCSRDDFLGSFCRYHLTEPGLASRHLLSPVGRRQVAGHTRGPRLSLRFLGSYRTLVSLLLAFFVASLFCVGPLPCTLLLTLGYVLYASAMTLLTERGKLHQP
Chain of UniProt Q9UH99 (Q9UH99 whole entry, looked up): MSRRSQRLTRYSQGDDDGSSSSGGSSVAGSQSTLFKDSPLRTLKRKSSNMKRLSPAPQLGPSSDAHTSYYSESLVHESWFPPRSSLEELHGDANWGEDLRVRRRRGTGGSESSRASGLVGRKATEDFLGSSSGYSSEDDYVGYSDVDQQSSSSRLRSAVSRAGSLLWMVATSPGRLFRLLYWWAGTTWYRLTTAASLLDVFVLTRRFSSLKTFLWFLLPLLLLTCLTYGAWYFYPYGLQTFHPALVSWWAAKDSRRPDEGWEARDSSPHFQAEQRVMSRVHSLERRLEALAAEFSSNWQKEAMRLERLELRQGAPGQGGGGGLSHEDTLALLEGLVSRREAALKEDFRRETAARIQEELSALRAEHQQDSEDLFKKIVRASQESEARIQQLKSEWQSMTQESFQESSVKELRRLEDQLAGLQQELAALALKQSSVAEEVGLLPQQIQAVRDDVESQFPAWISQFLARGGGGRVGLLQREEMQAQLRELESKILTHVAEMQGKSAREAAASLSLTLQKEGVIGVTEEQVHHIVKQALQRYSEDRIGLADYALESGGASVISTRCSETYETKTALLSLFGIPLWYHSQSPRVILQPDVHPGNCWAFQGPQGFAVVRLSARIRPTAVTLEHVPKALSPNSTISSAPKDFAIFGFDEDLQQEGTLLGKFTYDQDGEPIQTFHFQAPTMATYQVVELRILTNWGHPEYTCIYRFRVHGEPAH
Chain of UniProt O75663 (O75663 whole entry, looked up): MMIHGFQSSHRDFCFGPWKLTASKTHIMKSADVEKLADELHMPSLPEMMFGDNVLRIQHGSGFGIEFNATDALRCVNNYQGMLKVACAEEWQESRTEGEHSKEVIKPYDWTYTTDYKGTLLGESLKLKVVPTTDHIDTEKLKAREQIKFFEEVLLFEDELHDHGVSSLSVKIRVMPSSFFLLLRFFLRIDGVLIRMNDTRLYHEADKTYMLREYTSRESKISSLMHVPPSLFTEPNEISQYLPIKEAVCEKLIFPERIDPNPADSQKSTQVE

log2 fold change, inactive:
TARS2 (UniProt Q9BW92) -0.03
TM9SF2 (UniProt Q99805) 0.04
TIPRL (UniProt O75663) -0.002
SREK1 isoform 2 (UniProt Q8WXA9) 0.233
SNX3 (UniProt O60493) 0.123
STXBP2 isoform 3 (UniProt Q15833) 0.05
SMPD4 isoform 4 (UniProt Q9NXE4) -0.021
TIMM13 (UniProt Q9Y5L4) 0.063
SPTBN1 (UniProt Q01082) 0.021
SUN2 (UniProt Q9UH99) 0.005
TAOK1 (UniProt Q7L7X3) -0.009
SMARCE1 (UniProt Q969G3) 0.001
SRI (UniProt P30626) 0.185
SNRPB2 (UniProt P08579) -0.054

compound: C1=CC=C2C(=C1)C3=NNC4=CC=CC(=C43)C2=O; test: as above
How it was run: as §1

log2 fold change, inactive:
TBC1D23 (UniProt Q9NUY8) -0.054
TFB2M (UniProt Q9H5Q4) -0.019
TGFBRAP1 (UniProt Q8WUH2) 0.121
SNX9 (UniProt Q9Y5X1) -0.011
THRAP3 (UniProt Q9Y2W1) -0.171
SRRM2 (UniProt Q9UQ35) -0.073
SSX2 (UniProt Q16385) -0.035
SMAP (UniProt O00193) 0.015
SMARCA5 (UniProt O60264) -0.103
SPAG9 (UniProt O60271) -0.012
SURF1 (UniProt Q15526) 0.017
TANGO6 (UniProt Q9C0B7) -0.056
SYNE1 (UniProt Q8NF91) 0
STAM2 (UniProt O75886) -0.006
SRSF2 (UniProt Q01130) -0.032
SMAD9 (UniProt O15198) -0.098
SPPL2B (UniProt Q8TCT7) -0.072
SUOX (UniProt P51687) -0.004
SPART (UniProt Q8N0X7) -0.014
TLK1 (UniProt Q9UKI8) -0.034
STXBP5 (UniProt Q5T5C0) -0.015
TCOF1 isoform 4 (UniProt Q13428) -0.001
TERF2IP (UniProt Q9NYB0) -0.074
TARS2 (UniProt Q9BW92) 0.003
TM9SF2 (UniProt Q99805) 0.009
TIPRL (UniProt O75663) 0.03
SREK1 isoform 2 (UniProt Q8WXA9) -0.096
SNX3 (UniProt O60493) -0.136
STXBP2 isoform 3 (UniProt Q15833) 0.026
SMPD4 isoform 4 (UniProt Q9NXE4) -0.076
TIMM13 (UniProt Q9Y5L4) -0.005
SPTBN1 (UniProt Q01082) -0.055
SUN2 (UniProt Q9UH99) -0.087
TAOK1 (UniProt Q7L7X3) -0.007
SMARCE1 (UniProt Q969G3) -0.057
SRI (UniProt P30626) 0.016
SNRPB2 (UniProt P08579) -0.015

compound: C1CCN(C1)C(=O)NC2=CC=CC(=C2)NC3=NC=C(C(=N3)NCCC4=CN=CN4)Br; test: as above
How it was run: as §1

log2 fold change, inactive:
TBC1D23 (UniProt Q9NUY8) -0.036
TFB2M (UniProt Q9H5Q4) 0.002
TGFBRAP1 (UniProt Q8WUH2) -0.06
SNX9 (UniProt Q9Y5X1) -0.01
THRAP3 (UniProt Q9Y2W1) 0.038
SRRM2 (UniProt Q9UQ35) -0.061
SSX2 (UniProt Q16385) -0.022
SMAP (UniProt O00193) 0.006
SMARCA5 (UniProt O60264) -0.109
SPAG9 (UniProt O60271) 0.015
SURF1 (UniProt Q15526) -0.141
TANGO6 (UniProt Q9C0B7) -0.026
SYNE1 (UniProt Q8NF91) -0.038
STAM2 (UniProt O75886) -0.047
SRSF2 (UniProt Q01130) 0.041
SMAD9 (UniProt O15198) 0.113
SPPL2B (UniProt Q8TCT7) -0.041
SUOX (UniProt P51687) 0.013
SPART (UniProt Q8N0X7) -0.033
TLK1 (UniProt Q9UKI8) -0.032
STXBP5 (UniProt Q5T5C0) -0.014
TCOF1 isoform 4 (UniProt Q13428) -0.043
TERF2IP (UniProt Q9NYB0) -0.047
TARS2 (UniProt Q9BW92) 0.001
TM9SF2 (UniProt Q99805) -0.04
TIPRL (UniProt O75663) 0.021
SREK1 isoform 2 (UniProt Q8WXA9) -0.126
SNX3 (UniProt O60493) 0.026
STXBP2 isoform 3 (UniProt Q15833) -0.058
SMPD4 isoform 4 (UniProt Q9NXE4) 0.023
TIMM13 (UniProt Q9Y5L4) -0.025
SPTBN1 (UniProt Q01082) -0.067
SUN2 (UniProt Q9UH99) -0.038
TAOK1 (UniProt Q7L7X3) -0.005
SMARCE1 (UniProt Q969G3) 0.075
SRI (UniProt P30626) -0.037
SNRPB2 (UniProt P08579) 0.057
